According to PubChem BioAssay AID488839 (Broad Institute, 2010):
Out of some 330,000 compounds screened, about 35 (0.01%) were called active.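 The calls were made as follows: active = highest replicate inhibition of at least 50% and at least 75% of replicates reaching 50%; inconclusive = only one of the two criteria met; inactive = both criteria failed.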 These entries were drawn from the full list.

target: Cyclin-dependent kinase 5 (Homo sapiens) + Cyclin-dependent kinase 5 activator 1 (Homo sapiens) (UniProt Q00535+Q15078); assay: CDK5/p35 phosphotransfer blockade – biochemical, single concentration, primary screen (AID 488839); details: Recombinant CDK5/p35, ADP-Glo luminescence, 60 min; at 10 µM; stronger effect = higher value;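 also: plate controls were DMSO neutral control for no effect and GW8510 at 10 µM for full effect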
Sequence (Q00535 whole entry, looked up): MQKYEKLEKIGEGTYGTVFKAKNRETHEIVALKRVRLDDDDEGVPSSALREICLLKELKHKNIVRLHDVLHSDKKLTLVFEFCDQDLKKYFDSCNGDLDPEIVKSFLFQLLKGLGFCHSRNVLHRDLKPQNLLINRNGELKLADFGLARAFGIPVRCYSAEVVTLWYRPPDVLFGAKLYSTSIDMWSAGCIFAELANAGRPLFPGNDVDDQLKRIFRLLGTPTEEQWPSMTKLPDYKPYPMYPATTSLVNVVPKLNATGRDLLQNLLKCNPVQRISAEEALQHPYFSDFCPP
Sequence (Q15078 whole entry, looked up): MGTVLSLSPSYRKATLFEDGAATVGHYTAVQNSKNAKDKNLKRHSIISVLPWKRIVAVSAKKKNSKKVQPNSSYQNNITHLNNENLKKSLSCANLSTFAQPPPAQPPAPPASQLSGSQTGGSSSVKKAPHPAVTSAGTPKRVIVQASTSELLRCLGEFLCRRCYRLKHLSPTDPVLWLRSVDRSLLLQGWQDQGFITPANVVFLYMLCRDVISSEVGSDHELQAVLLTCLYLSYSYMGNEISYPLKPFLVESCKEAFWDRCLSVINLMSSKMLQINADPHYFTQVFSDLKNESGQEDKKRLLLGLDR

inhibition, inactive:
COC(=O)c1c(NC(=O)c2c(Cl)cnn2C)sc(C)c1C -2.29%
O=c1[nH]c2ccc(S(=O)(=O)N3CCCC3)cc2[nH]1 -0.663%
CCOc1ccc(OCCSc2nc3ccccc3n2CC(=O)O)cc1 0.306%
Cc1nc(-c2nnc(SCC(=O)Nc3cc(C(F)(F)F)cc(C(F)(F)F)c3)n2C)cs1 -0.227%
CCCCCCCC(=O)OC(CN1CCCCCC1)CN1CCCC1=O (stereo not given) 0.855%
CC(CC(=O)Nc1ccc(F)cc1F)S(=O)(=O)c1ccc2c(c1)NC(=O)CO2 (stereo not given) 0.798%
COc1ccccc1NC(=O)C1CCCN(c2cc(C)nc3ncnn23)C1 (stereo not given) 0.792%
Cc1cccc(C)c1NC(=O)CNC(=O)C1CCCC1 0.783%
Cc1ccc(Nc2cc(=O)n(C3CCCCC3)c(=O)[nH]2)cc1C -0.561%
CC(C)NC(=O)COCc1cc(-c2ccc3c(c2)OCO3)on1 -3.05%
CC(=O)Nc1ccc(OC(=O)COc2ccc(Br)cc2)cc1 -1.45%
CCCNC(=O)c1c(Cl)cnn1-c1ccc(C)cc1 -0.745%
Cc1noc(C)c1NC(=O)Nc1ccc2c(c1)C(=O)N([C@H](C)CO)C[C@H](C)[C@@H](CN(C)S(=O)(=O)c1cn(C)cn1)O2 0.62%
O=C(CCc1nnc2ccc(NCc3ccco3)nn12)Nc1cc(F)ccc1F 0.605%
O=C(O)Cn1c(Cc2ccccc2)nc2ccccc21 -0.592%
COc1ccc(C2OC(=O)CC2C(=O)NC(C)C)cc1 (stereo not given) -11.3%
O=C(CC1Nc2ccccc2NC1=O)Nc1ccccc1 (stereo not given) 1.13%
CCCCCCSc1ccc([C@@H]2[C@@H]3C(=O)N(CC)C(=O)[C@@H]3[C@]3(C(=O)OC)CCCCN23)cc1OC -6.06%
Cc1ccccc1NS(=O)(=O)CCCCC(Cl)(Cl)Cl -0.0868%
O=C(COc1coc(CN2CCN(c3ccccc3F)CC2)cc1=O)N1CCc2ccccc21 0.232%
COc1ccc(Cl)cc1NC(=O)CN(C)CC(=O)Nc1ccc2c(c1)OCO2 1.26%
O=Cc1c(N2CCN(c3cccc(Cl)c3)CC2)nc2ccccn2c1=O -1.83%
CN1CCN(S(=O)(=O)c2ccc(N3CCN(S(=O)(=O)c4cccs4)CC3)nc2)CC1 -0.333%
CCC(C)c1ccccc1N1CC(C(=O)N2CCN(S(=O)(=O)c3ccc(F)cc3)CC2)CC1=O (stereo not given) 0.723%
CC(C)[C@H](NC(=O)N1CCn2c1nc1ccccc12)C(=O)NC1CC1 2.48%
COc1cc(C(=O)N2CCN(S(=O)(=O)c3ccc(C(C)C)cc3)CC2)ccc1OCC(=O)N1CCOCC1 -0.998%
Cc1cccc(NC(=O)c2ccc(OCC(=O)NCc3ccccc3)cc2)c1C 0.801%
Cc1nc2c(-c3ccc(F)cc3)c(C)nn2c(C)c1CCC(=O)NCc1ccco1 -0.00338%
CCc1ccc(C(=O)CSc2nnc(C)c(=O)[nH]2)cc1 -0.74%
Cc1cc(C)cc(Oc2nc3c(C)cccn3c(=O)c2/C=C(\C#N)C(=O)NC2CCS(=O)(=O)C2)c1 (stereo not given) 0.399%
CC(C)[C@H](NC(=O)N1CCn2c1nc1ccccc12)C(=O)NCCc1ccccc1 1.82%
COC(=O)c1ccccc1NC(=O)C1CCN(S(=O)(=O)c2cc(OC)ccc2OC)CC1 0.427%
N#Cc1ccc(C(=O)Nc2nc(-c3cccs3)c(C(=O)C(F)(F)F)s2)cc1 -1.16%
O=C(Cn1nc(Cc2cccnc2)c2ccccc2c1=O)NCC1CCCO1 (stereo not given) -0.846%
CCOC(=O)Cc1c(C)nc2c(C#N)c(C)nn2c1C -2.18%
CC(C)CCN(C(=O)c1csnn1)C(C(=O)NC1CCCC1)c1ccccc1 (stereo not given) 0.702%
COCc1c(N)c(C)nc(Cl)c1C#N 11.1%
O=C(Cn1nc(C(=O)O)c2ccccc2c1=O)Nc1ccc(F)cc1 0.796%
CCC(C)(C)NC(=O)C(c1ccc(OC)cc1)N(C(=O)CCC(=O)Nc1cc(C)on1)c1ccc(OC)cc1OC (stereo not given) -0.155%
CCSc1ccccc1C(=O)NCc1ccc(OC)cc1 0.696%
COc1ccc(OC)c(/C(C)=N\NC(=O)c2cc3cc(Cl)ccc3n2C)c1 0.107%
CS(=O)(=O)N(CC(=O)N1CCCCCC1)c1cccc(Cl)c1Cl 0.703%
CCOc1ccc(C(=O)NC2CCN(CC(=O)NCc3cccs3)CC2)cc1 1.1%
CC(C)CCNC(=O)C1CCCN(S(=O)(=O)c2ccc(F)cc2)C1 (stereo not given) -0.29%
COc1ccc(-c2nc3n(c(=O)c2C#N)CCS3)c(OC)c1 0.425%
CC(Sc1nnnn1C)C(=O)NC(=O)NC1CCCCC1 (stereo not given) -1.1%
CCc1c(C)nc2c(-c3ccccc3)c(C)nn2c1Nc1ccc(NC(C)=O)cc1 0.169%
CCN(C(=O)COC(=O)c1ccccc1O)c1cccc2ccccc12 -1.97%
COc1cccc(CC2(CO)CCCN(Cc3ccc(OC(F)F)cc3)C2)c1 (stereo not given) 0.552%
Cc1ccc(C2SCC(=O)N2c2ccccc2)cc1 (stereo not given) 0.449%
COC(=O)Nc1ncc(CN2C(=O)c3ccccc3C2=O)s1 0.873%
CCC(C)NC(=O)Cn1nc(C(F)(F)F)c2c1CCC2 (stereo not given) -1.07%
Cc1ccc(C)c(NS(=O)(=O)c2cc(Br)cnc2N)c1 -0.401%
CSCCC(NS(=O)(=O)c1ccccc1F)C(=O)N1CC=C(c2ccccc2)CC1 (stereo not given) 0.0413%
CCCCCCCC[n+]1cccc(C(=O)N2c3c(nc(N)[nH]c3=O)NC(C)C2C)c1 (stereo not given) -4.49%
CC(OC(=O)Cc1ccc(F)cc1)C(=O)N1CCc2ccccc21 (stereo not given) -7.94%
O=C(O)/C(=C/c1cccnc1)NC(=O)c1ccccc1 1.62%
O=C(O)CN1C(=O)CC(Cc2ccccc2)C1=O (stereo not given) -1.35%
CC(Nc1ccccc1)c1cccnc1 (stereo not given) -1.25%
Cc1nc2nc(COc3ccccc3)[nH]n2c(=O)c1Cc1ccccc1 -2%
Cc1csc(OCC(=O)Nc2ccc(C)c(C)c2)n1 -0.147%
CCS(=O)(=O)c1ccc(C(=O)NC)c(Cl)c1Cl -2.96%
CCc1cccc(C)c1N(C(=O)Cn1c(CO)nc2ccccc21)C(C)COC (stereo not given) -0.226%
O=c1c2ccccc2ccc2ccc(P(=O)(O)O)cc12 1.94%
CCC(C)N(C(=O)Cn1nc(C)c([N+](=O)[O-])c1C)C1CCS(=O)(=O)C1 (stereo not given) -0.0593%
Cc1c(CCO)c(=O)[nH]n1C(=O)c1c(F)cccc1F 0.283%
CC(C)[C@@H](C(=O)O)N(Cc1cccc(CN([C@H](C(=O)O)C(C)C)S(C)(=O)=O)c1)S(C)(=O)=O -2.67%
Cc1cc(-c2csc(N)n2)c(C)n1-c1ccccc1 0.604%
CCCN1C2=C(C(=O)CCC2)C(c2ccc(O)c(Br)c2)C2=C1CCCC2=O 2.42%
CC(Oc1cccc(Cl)c1)C(=O)Nc1ccc(S(=O)(=O)Nc2ncccn2)cc1 (stereo not given) -1.05%
COc1cc(OC)cc(-c2c(C#Cc3ccsc3)c3cc(-c4ccc(OC)cc4F)ccc3n2C)c1 2.95%
O=C1COc2ccc(S(=O)(=O)NCCc3ccc(Cl)cc3)cc2N1 -4.51%
Cc1cccc(N2O[C@H]3C=CC2CCCC3)n1 -0.772%
NS(=O)(=O)c1ccc(CCNC(=O)NC2CCCCC2)cc1 -0.391%
COc1cc(OC)c(C2=NOC(C(=O)Nc3c(C)n(C)n(-c4ccccc4)c3=O)C2)cc1Cl (stereo not given) -0.625%
CCCCc1ccc(S(N)(=O)=O)cc1 0.729%
COc1ccc2c(c1)C=CC1(O2)N(CCO)c2ccccc2C1(C)C (stereo not given) 1.4%
CC(/C=C/C1(O)C(C)CC(=O)CC1(C)C)OC1OC(CO)C(O)C(O)C1O (stereo not given) -0.525%
Cc1ccc(C(=O)N/C(=C/c2ccco2)C(=O)NCCc2c[nH]c3ccccc23)cc1C 2.98%
CCOc1ccc(C(=O)NCC(=O)N2CCN(c3ccc(C(F)(F)F)cn3)CC2)cc1 -6.9%
COc1ccccc1OCCNC(=O)C(CCSC)NC(=O)COc1ccccc1 (stereo not given) 1.86%
O=C(C1CCCO1)N(Cc1ccccc1)c1ccccc1 (stereo not given) -1.15%
O=C(Nc1ccn(CCCNCc2ccc3[nH]ccc3c2)c(=O)n1)OCc1ccccc1 1.87%
O=C(CNC(=O)c1ccc2ccccc2c1)Nc1ncccc1O -1.57%
COc1cc(C2/C(=C(\O)c3ccc4c(c3)CC(C)O4)C(=O)C(=O)N2c2nnc(C)s2)cc(OC)c1OC (stereo not given) -1.78%
COc1cc(S(=O)(=O)N2CCOCC2)ccc1NC(=O)COc1ccc(N(C)S(=O)(=O)c2ccc(C)cc2)cc1 -0.554%
O=S(=O)(NCc1ccccc1Cl)c1cnc[nH]1 0.727%
O=C(OCC(=O)N1CCN(C(=O)c2ccco2)CC1)c1c(Cl)cccc1Cl 0.768%
O=c1c2ccccc2ncn1CCc1ccncc1 1.49%
CCOc1ccc(S(=O)(=O)N/N=C(\C)c2ccc(Cl)c(Cl)c2Cl)cc1 1.98%
